Assay outcomes deposited in PubChem BioAssay by National Center for Advancing Translational Sciences (NCATS).
ATXN viability = reduces viability in counter-screen for ATXN expression inhibitors; hit rate 0.49% among 400,000; S2 cells (HEK-293 line with an ATXN2-luciferase reporter) viability, CellTiter-Fluor protease fluorescence, 24 h; Potency, µM (highest dose often 56.7 µM), actives largely listed as cytotoxic; also: potency is read from the fitted curve at half-maximal effect; nearly all actives have a fitted effect of over 40% in size
ATXN2 expr inh = reduces ATXN2 reporter expression in HEK-293 cells; Potency, µM (highest dose often 57 µM), for inactives: at the highest dose activity change, negative = inhibition, usual class: inhibitors; HEK-293 ATXN2-luciferase reporter, luminescence, 24 h; hit rate 0.72% among 360,000; also: potency is read from the fitted curve at half-maximal effect; % is scaled to controls: 0 for no effect and ±100 for the full control effect; nearly all actives have a fitted effect of over 55% in size
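ATXN2-luciferase reporter cells (luciferase flanked by upstream and downstream ATXN2 gene portions) were treated 24 h at 37 °C with compounds at up to 57 uM. SteadyGlo luminescence gave expression; GF-AFC fluorescence gave viability.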
D3 antag = D3 dopamine receptor (human) antagonism; hit rate 2.5% among 360,000; max response, negative = inhibition, %; P35462; AID 652054; D3R cells, DiscoveRx beta-arrestin luminescence, antagonist mode; hits give low values; in the data active = max response below about -50%; inconclusive = no clear call, values can overlap the other calls; also: % is scaled to controls: 0 for no effect and ±100 for the full control effect
Target sequence (P35462 whole entry, looked up): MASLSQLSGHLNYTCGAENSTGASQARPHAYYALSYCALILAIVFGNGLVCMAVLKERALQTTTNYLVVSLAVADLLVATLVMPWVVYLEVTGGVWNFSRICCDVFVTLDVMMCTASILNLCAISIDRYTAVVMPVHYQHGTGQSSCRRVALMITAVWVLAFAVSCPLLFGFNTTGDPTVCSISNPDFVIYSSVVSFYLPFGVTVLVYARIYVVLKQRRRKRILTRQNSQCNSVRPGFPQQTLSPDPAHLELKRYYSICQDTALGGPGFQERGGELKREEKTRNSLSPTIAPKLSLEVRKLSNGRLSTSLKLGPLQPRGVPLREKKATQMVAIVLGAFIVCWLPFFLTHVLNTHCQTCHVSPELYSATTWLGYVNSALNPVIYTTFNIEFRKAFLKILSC
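Cells expressing the human receptor were seeded at 1500 cells/well, incubated overnight at 37 degrees C in 5% CO2, then exposed to library compounds with dopamine controls for 90 minutes at 37 degrees C before luminescent detection.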
D3 ag = D3 dopamine receptor (human) agonism | hit rate 0.58% among 410,000 | P35462 | max activation, % | D3R DiscoveRx beta-arrestin cells, luminescence, 90 min; in the data active = max activation above about 30%; also: 0% is about no effect
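Agonist-mode cell screen: cells plated at 1500/well and incubated overnight at 37 °C, then exposed to library compounds for 90 min at 37 °C. Detection reagent was added for 30–60 min at room temperature, and luminescence was read.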
HepG2 viability = kills HepG2 cells in TGF-b inhibitor counter-screen; hit rate 0.76% among 410,000; HepG2 CAGA-GFP viability, ATP luminescence, 18 h; Potency, µM (highest dose often 46.1 µM), inactives show top-dose activity change, negative = cytotoxicity, hits mostly cytotoxic; also: potency is read from the fitted curve at half-maximal effect
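HepG2 CAGA-GFP cells (1000/well, DMEM with 1% FBS) received compound, then TGF-beta at 500 pg/mL final, and were incubated 18 hours at 37 degrees C. Viability was read by CellTiter-Glo luminescence. Media-only wells were set as complete cell-killing and DMSO as no toxicity.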
TGFb inhibitor = TGF-b pathway inhibition. HepG2 CAGA-GFP TGF-b/SMAD3 reporter, GFP fluorescence, 18 h; TGF-beta stimulated, 500 pg/mL final. hit rate 1.2% among 410,000. Potency, µM (highest dose often 46.1 µM), inactives show at the top dose activity, negative = inhibition, actives largely listed as inhibitors; also: potency is read from the fitted curve at half-maximal effect; % is scaled to controls: 0 for no effect and ±100 for the full control effect; nearly all actives have a fitted effect of over 65% in size
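TGF-beta reporter screen: HEPG2 CAGA-GFP, 1% FBS, 500 pg/mL TGF-beta final, 18 h; per-cell GFP summed per well; curves fitted and categorized by class.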
* = called active by the depositor; i = inactive; u = inconclusive; x = not tested or not shown; [ ] = another dose, or the depositor's remark. Only some compounds are listed: those with a hit (about 4.8% of all), similar ones and a draw of the others. Unless noted, calls follow the shape of the dose curve; as a rule, active = well fitted curve in the direction sought with a large enough effect; inconclusive = small, poorly fitted or top-dose-only effect, or another doubt; inactive = no such curve, though single readings can be large; an effect the other way counts as inactive or inconclusive.

SMILES	ATXN viability	ATXN2 expr inh	D3 antag	D3 ag	HepG2 viability	TGFb inhibitor
Cc1cnc(C=O)c2cccc([N+](=O)[O-])c12	i	x	-77*	-9	-26%	-14%
NC(=O)CC(NC(=O)Cc1cccc2ccccc12)c1ccc(NCc2ccccc2)c([N+](=O)[O-])c1 (configuration not stated)	i	5%	-51*	-15	-1%	u
CN1C(CSCC(F)(F)F)Nc2cc(Cl)c(S(N)(=O)=O)cc2S1(=O)=O (configuration not stated)	i	2%	x	10	x	x
COc1cc(C2c3cc4c(cc3C(OC3OC5COC(c6cccs6)OC5C(O)C3O)C3COC(=O)C23)OCO4)cc(OC)c1O (configuration not stated)	u	0.32µM*	4	-9	-17%	23%
S=c1[nH]nc(Cc2cccc3ccccc23)n1-c1ccccc1	i	17%	-51*	-1	-29%	2%
Fc1ccc(CN2CCN(C(c3ccccc3)c3ccccc3)CC2)cc1	i	x	-82*	-23	-15%	u
Cc1ccc2ccc3cc(C(=O)N4CCN(c5ccccc5)CC4)nc3c2[nH]1	i	-27%	x	4	-37%	u
Cc1ccn(-c2ccc(-c3ncco3)cc2)c(=O)c1-c1ccc2nc(N)ncc2c1	x	-13%	x	x	x	x
CN(C)c1ccc(N=Nc2ccnc3ccccc23)cc1	x	x	x	x	16%	8%
CCOc1ccc(Cl)cc1CNCCNCCO	i	-16%	u	-16	-8%	-12%
COc1ccc(-c2ccc(C(=O)N3CCc4c(cnc(C)c4CNS(=O)(=O)N(C)C)C3)o2)cc1	i	x	x	x	x	x
O=C1c2cccnc2C(=O)N1CO	i	-2%	11	9	13%	1%
CN(CCC(=O)Nc1ccc2c(c1)OCO2)Cc1ccccc1	i	5%	-73*	-31	-13%	-17%
CC1=C(C(=O)OC2CCCC2)C(c2ccccc2C(F)(F)F)CC(=O)N1 (configuration not stated)	i	-24%	x	2	-55%	0%
CCC(C)NC(=O)CCC(=O)N1Cc2ccccc2Oc2ncccc21 (configuration not stated)	i	-6%	x	-7	9%	1%
Cc1cc(CC(C)CC(C)(C)C)n(O)c(=O)c1 (configuration not stated)	x	x	x	x	-12%	5.6µM*
COc1cccc(OC)c1OCCN1CCC(C(=O)NC(c2ccccc2)c2ncccc2C)CC1 (configuration not stated)	u	-8%	u	-18	-33%	-11%
COCCCN1C(=O)c2[nH]nc(-c3cc(C)ccc3O)c2C1c1ccc(F)cc1 (configuration not stated)	x	x	x	5	-27%	-18%
CC(=O)Nc1scc(C)c1-c1nc2ccccc2s1	x	8%	26	8	9%	3%
Cc1nnc(NC(=O)c2ccc(S(=O)(=O)N3CCCCCC3)cc2)o1	i	-20%	-72*	-3	-37%	2%
O=C1Nc2ccccc2/C1=N/c1sc2c(c1C(=O)NCCc1ccccc1)CCCC2	i	1%	-90*	-19	-11%	-17%
Cc1ccc(-c2nc3c(C)cc(Br)cn3c2Cc2cccc(F)c2)cc1	i	9%	-57*	-10	x	x
CCc1cccc(C)c1Nc1c(-c2cccc(O)c2)nc2cnccn12	i	-13%	x	3	-60%	11µM*
NC(=O)CC(NC(=O)Cc1cccc2ccccc12)c1ccc(NCCc2ccc(F)cc2)c([N+](=O)[O-])c1 (configuration not stated)	i	3%	u	-19	0%	-2%
CCOC(=O)c1cccc(NC(=O)COc2ccc3c(C)cc(=O)oc3c2)c1	x	x	x	3	-22%	-6%
SMILES	ATXN viability	ATXN2 expr inh	D3 antag	D3 ag	HepG2 viability	TGFb inhibitor
Cc1ccc(S(=O)(=O)N(C(=O)c2ccncc2)c2ccc(OC(=O)c3ccncc3)c3ccccc23)cc1	u	19µM*	u	-19	-22%	0%
COc1cc(NC(=O)c2cc(Cl)ccc2Cl)ccc1NC(=O)c1cc2ccccc2o1	x	32µM*	x	9	-28%	-21%
CCN(CC)CCNC(=O)C1CCC(=O)N(c2ccc(OC)cc2)C1c1ccc(F)cc1 (configuration not stated)	i	-1%	-67*	-10	-4%	-6%
Cc1cccc(CSc2nnc(CCNC(=O)OC(C)(C)C)o2)c1	i	16%	4	8	-32%	-13%
CCOc1cc(Cn2c(-c3ccc(O)c(OCC)c3)nc3ccccc32)ccc1O	i	-21%	x	7	-16%	-11%
O=C(/C=C/c1cccs1)N1CCC2(CC1)Oc1ccc(Cl)cc1C(=O)C21CC(c2cccnc2)=NO1 (configuration not stated)	i	-11%	80	37*	-15%	-15%
O=[N+]([O-])c1cc(F)c2cccnc2c1O	u	x	-3	-13	16µM*	u
Fc1ccc(-c2nnc(NC3=NCCCCC3)o2)cc1	i	4µM*	-15	-2	13µM*	5%
Clc1ccc(SCc2cc(N3CCOCC3)nc(-c3ccccn3)n2)cc1	u	6.3µM*	-53*	-23	-42%	u
Cc1nn(CC(=O)NCc2ccccc2Cl)c(=O)c2cccn12	i	23%	x	6	-22%	-5%
CCN1CCCC1CNC(=O)CCNC(=O)c1cc(OC)c(OC)c(OC)c1 (configuration not stated)	i	8%	18	7	0%	2%
Cc1cccc(C(C)(C)C)c1OCCOCCN1CCCC1	i	-23%	u	-17	-41%	16%
COc1cc(/C=N/NC(=O)c2cc(-c3ccccc3)nc3ccccc23)ccc1O	i	43%	23	-9	-21%	0%
CC(C)CCNC(=O)C(=O)Nc1cc2c3c(c1)CC(=O)N3CCC2	i	13%	12	39*	-1%	-20%
O=C(NC1CCOCC1)c1ccc(-c2cc(-c3cn[nH]c3-c3ccccn3)ccn2)cc1	x	-26%	x	x	x	x
O=C(NC1CCN(Cc2ccccc2)CC1)c1ccc(CS(=O)c2ccccc2Cl)o1 (configuration not stated)	i	x	-117*	-6	7%	5%
C=CCn1c2ccccc2c(=O)c2cc(C#Cc3cc(OC)cc(OC)c3)ccc21	i	-8%	51	50*	4%	5%
COc1ccc(NC(=O)CCS(=O)(=O)c2cc3c4c(c2)CCN4C(=O)CC3)cc1OC	i	10%	x	7	-1%	u
O=C(O)c1cccnc1C(=O)N1CCc2c([nH]c3ccccc23)C1C(F)(F)F (configuration not stated)	i	10%	-7	3	-5%	2%
O=c1n(CCCN2CCN(c3cccc(Cl)c3)CC2)nc2ccccn12	i	-8%	-93*	-72	21%	-6%
